# Reference: PMC7862700, “An all-to-all approach to the identification of sequence-specific readers for epigenetic DNA modifications on cytosine”
# How the values were obtained:
# Assay in all cases: DAPPL (digital affinity profiling via proximity ligation, sequencing); 10 mM Tris-HCl pH 7.5, 50 mM NaCl, 1 mM DTT, 4% glycerol, room temperature, 30 min; GST-TFs on glutathione beads, 16-mer random dsDNA library, 0.1% formaldehyde crosslink after washing; high values mean tight binding
# [1] = target: T1, FEV (Homo sapiens, UniProt Q99581 1-238); settings: protein: recombinant; tags: N-terminal GST; dsDNA, one strand shown
# T1 sequence: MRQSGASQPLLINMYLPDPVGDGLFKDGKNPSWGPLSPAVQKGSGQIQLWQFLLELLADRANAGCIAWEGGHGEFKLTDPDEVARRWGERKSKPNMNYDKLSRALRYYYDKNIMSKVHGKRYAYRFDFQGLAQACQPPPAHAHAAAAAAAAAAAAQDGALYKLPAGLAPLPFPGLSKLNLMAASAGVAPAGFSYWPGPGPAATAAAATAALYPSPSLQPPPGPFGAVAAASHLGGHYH
# Outline: (§1)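 Binding signal is given per hexamer as its read frequency for a factor divided by its frequency in the tag-only sample. GST-fused human transcription factors were expressed in yeast, captured on glutathione beads, barcoded with DNA and pooled with that sample, then incubated with 200 nmole of a 16-mer random double-stranded DNA library in Tris/NaCl/DTT/glycerol buffer for 30 min at room temperature. The pools were then washed, crosslinked, proximity-ligated, amplified by PCR and sequenced on an Illumina NextSeq500.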
# [2] = target: ETV5 (Homo sapiens, UniProt P41161 1-510); settings: protein: recombinant; tags: N-terminal GST; dsDNA, one strand shown
# Outline: as §1
# [3] = target: HSF1 (Homo sapiens, UniProt Q00613 1-529); settings: protein: recombinant; tags: N-terminal GST; chain copies: 3; dsDNA, one strand shown
# Outline: as §1
# [4] = target: T2, SPIC (Homo sapiens, UniProt Q8N5J4 1-248); settings: protein: recombinant; tags: N-terminal GST; dsDNA, one strand shown
# T2 sequence: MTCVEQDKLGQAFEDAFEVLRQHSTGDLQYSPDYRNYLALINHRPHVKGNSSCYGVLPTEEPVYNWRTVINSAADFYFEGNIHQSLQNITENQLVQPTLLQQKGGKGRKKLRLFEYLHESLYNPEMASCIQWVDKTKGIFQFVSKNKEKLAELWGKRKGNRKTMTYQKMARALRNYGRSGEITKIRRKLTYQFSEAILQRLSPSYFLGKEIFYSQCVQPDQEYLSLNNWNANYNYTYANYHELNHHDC
# Outline: as §1
# [5] = target: ELF4 (Homo sapiens, UniProt Q99607 1-663); settings: protein: recombinant; tags: N-terminal GST; dsDNA, one strand shown
# Outline: as §1
# [6] = target: T3, ELK4 (Homo sapiens, UniProt P28324-2 1-405); settings: protein: recombinant; tags: N-terminal GST; dsDNA, one strand shown
# T3 sequence: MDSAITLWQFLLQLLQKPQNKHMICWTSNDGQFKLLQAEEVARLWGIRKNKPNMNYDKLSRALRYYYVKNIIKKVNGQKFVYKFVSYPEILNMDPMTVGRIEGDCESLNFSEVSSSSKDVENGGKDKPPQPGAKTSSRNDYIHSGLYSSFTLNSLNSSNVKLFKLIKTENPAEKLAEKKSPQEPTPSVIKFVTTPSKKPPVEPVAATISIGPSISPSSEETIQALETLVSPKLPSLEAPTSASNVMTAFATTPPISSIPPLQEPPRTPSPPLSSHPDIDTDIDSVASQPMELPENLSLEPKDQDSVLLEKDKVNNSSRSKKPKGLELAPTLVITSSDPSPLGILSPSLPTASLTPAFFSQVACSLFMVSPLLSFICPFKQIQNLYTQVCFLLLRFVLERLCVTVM
# Outline: as §1
# [7] = target: T4, ETV2 (Homo sapiens, UniProt O00321 1-342); settings: protein: recombinant; tags: N-terminal GST; dsDNA, one strand shown
# T4 sequence: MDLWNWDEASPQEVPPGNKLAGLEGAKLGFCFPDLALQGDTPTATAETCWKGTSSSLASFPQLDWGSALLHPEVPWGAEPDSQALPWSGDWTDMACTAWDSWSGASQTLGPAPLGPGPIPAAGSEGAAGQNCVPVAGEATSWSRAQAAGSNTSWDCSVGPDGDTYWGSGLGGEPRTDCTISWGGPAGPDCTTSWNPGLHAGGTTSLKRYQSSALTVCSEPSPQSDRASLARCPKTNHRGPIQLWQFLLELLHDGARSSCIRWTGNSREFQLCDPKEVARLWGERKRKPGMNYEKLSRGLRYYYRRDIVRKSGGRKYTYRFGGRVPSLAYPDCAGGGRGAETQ
# Outline: as §1
# [8] = target: T5, ELF3 (Homo sapiens, UniProt P78545 1-371); settings: protein: recombinant; tags: N-terminal GST; dsDNA, one strand shown
# T5 sequence: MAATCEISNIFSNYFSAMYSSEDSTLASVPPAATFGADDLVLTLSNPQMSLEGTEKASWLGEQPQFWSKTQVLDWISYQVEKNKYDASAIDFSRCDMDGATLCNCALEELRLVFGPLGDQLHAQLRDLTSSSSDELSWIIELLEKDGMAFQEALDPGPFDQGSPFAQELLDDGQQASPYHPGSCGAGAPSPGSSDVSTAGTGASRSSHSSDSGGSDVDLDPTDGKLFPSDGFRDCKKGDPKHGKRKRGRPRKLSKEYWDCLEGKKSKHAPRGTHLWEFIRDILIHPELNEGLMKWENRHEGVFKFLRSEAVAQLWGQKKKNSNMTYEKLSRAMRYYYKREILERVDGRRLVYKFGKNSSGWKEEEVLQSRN
# Outline: as §1
# [9] = target: CRX (Homo sapiens, UniProt O43186 1-299); settings: protein: recombinant; tags: N-terminal GST; dsDNA, one strand shown
# Outline: as §1
# [10] = target: ETV1 (Homo sapiens, UniProt P50549 1-477); settings: protein: recombinant; tags: N-terminal GST; dsDNA, one strand shown
# Outline: as §1
# [11] = target: T6, ERF (Homo sapiens, UniProt P50548 1-548); settings: protein: recombinant; tags: N-terminal GST; dsDNA, one strand shown
# T6 sequence: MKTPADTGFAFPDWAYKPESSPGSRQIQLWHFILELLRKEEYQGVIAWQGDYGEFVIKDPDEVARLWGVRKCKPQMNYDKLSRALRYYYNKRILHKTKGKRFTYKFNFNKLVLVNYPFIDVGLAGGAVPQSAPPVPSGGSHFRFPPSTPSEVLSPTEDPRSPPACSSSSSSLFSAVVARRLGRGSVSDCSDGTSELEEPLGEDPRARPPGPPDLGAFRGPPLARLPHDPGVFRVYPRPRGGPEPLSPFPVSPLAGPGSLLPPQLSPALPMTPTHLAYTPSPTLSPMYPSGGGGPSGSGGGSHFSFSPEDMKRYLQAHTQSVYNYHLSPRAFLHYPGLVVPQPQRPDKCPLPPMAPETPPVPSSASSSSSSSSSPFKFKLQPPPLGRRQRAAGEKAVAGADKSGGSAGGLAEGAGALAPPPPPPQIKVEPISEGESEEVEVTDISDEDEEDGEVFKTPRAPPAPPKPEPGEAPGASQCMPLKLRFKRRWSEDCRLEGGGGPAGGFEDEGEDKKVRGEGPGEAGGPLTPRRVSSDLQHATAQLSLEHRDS
# Outline: as §1
# [12] = target: T7, ETV3L (Homo sapiens, UniProt Q6ZN32 1-361); settings: protein: recombinant; tags: N-terminal GST; dsDNA, one strand shown
# T7 sequence: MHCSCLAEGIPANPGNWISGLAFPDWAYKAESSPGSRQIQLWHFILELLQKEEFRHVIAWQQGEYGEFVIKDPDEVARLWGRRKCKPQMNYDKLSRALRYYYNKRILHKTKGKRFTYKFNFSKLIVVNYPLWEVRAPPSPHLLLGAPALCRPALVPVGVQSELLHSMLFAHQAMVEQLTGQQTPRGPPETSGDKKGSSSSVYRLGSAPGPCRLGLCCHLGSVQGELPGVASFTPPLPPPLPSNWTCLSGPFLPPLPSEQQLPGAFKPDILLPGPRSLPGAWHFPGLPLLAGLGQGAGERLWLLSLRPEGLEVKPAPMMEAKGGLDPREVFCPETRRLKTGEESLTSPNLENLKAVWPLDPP
# Outline: as §1
# [13] = target: T8, ETS2 (Homo sapiens, UniProt P15036 1-469); settings: protein: recombinant; tags: N-terminal GST; dsDNA, one strand shown
# T8 sequence: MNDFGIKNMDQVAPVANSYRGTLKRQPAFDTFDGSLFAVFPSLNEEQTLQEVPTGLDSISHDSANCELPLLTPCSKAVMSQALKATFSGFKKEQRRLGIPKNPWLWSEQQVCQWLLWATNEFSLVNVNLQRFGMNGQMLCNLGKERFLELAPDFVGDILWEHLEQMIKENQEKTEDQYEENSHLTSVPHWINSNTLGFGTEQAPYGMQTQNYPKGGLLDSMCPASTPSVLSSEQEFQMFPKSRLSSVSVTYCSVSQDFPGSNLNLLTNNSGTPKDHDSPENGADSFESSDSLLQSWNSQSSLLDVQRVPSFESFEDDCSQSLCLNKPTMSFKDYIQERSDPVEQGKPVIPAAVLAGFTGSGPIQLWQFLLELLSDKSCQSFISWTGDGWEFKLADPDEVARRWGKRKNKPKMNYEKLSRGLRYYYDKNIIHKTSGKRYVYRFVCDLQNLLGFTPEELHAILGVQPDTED
# Outline: as §1
# [14] = target: T9, SPDEF (Homo sapiens, UniProt O95238 1-335); settings: protein: recombinant; tags: N-terminal GST; dsDNA, one strand shown
# T9 sequence: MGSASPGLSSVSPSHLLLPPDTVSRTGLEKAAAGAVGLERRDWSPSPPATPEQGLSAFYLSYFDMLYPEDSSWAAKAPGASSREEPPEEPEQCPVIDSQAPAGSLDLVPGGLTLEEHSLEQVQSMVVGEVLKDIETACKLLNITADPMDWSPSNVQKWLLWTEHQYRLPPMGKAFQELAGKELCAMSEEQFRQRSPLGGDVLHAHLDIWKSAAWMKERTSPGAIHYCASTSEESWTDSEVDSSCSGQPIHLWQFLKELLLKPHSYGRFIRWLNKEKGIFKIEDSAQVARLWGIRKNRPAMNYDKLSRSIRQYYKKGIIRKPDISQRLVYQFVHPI
# Outline: as §1
# [15] = target: T10, ETV7 (Homo sapiens, UniProt Q9Y603 1-341); settings: protein: recombinant; tags: N-terminal GST; dsDNA, one strand shown
# T10 sequence: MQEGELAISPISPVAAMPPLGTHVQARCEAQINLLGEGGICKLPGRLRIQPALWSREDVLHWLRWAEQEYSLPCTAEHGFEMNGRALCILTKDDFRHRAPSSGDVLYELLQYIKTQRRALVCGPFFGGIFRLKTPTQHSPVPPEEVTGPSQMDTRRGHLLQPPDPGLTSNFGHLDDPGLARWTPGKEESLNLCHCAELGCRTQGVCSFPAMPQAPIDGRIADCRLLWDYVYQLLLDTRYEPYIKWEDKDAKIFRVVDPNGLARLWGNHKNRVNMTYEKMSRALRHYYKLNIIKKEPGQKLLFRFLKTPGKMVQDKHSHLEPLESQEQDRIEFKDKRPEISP
# Outline: as §1
# [16] = target: T11, ELF5 (Homo sapiens, UniProt Q9UKW6-2 1-255); settings: protein: recombinant; tags: N-terminal GST; dsDNA, one strand shown
# T11 sequence: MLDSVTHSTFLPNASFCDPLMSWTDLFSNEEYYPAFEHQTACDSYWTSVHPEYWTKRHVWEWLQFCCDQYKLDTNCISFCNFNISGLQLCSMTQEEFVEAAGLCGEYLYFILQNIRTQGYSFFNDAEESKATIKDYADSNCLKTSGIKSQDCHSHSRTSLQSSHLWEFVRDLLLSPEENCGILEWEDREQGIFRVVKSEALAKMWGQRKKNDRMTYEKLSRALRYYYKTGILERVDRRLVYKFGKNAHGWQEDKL
# Outline: as §1
# [17] = target: T12, ETV3 (Homo sapiens, UniProt P41162-2 1-143); settings: protein: recombinant; tags: N-terminal GST; dsDNA, one strand shown
# T12 sequence: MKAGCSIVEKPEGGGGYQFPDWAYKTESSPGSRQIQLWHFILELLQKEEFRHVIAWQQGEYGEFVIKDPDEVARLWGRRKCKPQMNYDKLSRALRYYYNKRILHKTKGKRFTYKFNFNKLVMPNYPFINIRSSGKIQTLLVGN
# Outline: as §1
# [18] = target: ETV6 (Homo sapiens, UniProt P41212 1-452); settings: protein: recombinant; tags: N-terminal GST; dsDNA, one strand shown
# Outline: as §1
# ELF4, sequence (Q99607 whole entry): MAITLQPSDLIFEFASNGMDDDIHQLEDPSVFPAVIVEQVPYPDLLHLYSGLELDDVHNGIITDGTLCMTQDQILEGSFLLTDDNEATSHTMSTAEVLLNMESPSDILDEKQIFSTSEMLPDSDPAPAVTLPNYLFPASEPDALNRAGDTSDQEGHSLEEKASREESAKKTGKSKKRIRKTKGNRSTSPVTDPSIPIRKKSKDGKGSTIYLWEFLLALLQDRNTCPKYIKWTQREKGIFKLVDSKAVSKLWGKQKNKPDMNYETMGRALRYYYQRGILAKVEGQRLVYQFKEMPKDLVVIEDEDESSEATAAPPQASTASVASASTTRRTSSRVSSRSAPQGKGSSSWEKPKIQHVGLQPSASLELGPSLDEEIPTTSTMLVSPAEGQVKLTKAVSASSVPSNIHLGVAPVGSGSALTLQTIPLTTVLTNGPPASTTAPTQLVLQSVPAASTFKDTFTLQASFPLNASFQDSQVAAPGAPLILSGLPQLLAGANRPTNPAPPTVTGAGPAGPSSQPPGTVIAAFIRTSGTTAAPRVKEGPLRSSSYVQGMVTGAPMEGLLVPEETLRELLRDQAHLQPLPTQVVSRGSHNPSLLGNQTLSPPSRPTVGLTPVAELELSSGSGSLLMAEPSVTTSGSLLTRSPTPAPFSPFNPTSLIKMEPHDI
# ETV6, sequence (P41212 whole entry): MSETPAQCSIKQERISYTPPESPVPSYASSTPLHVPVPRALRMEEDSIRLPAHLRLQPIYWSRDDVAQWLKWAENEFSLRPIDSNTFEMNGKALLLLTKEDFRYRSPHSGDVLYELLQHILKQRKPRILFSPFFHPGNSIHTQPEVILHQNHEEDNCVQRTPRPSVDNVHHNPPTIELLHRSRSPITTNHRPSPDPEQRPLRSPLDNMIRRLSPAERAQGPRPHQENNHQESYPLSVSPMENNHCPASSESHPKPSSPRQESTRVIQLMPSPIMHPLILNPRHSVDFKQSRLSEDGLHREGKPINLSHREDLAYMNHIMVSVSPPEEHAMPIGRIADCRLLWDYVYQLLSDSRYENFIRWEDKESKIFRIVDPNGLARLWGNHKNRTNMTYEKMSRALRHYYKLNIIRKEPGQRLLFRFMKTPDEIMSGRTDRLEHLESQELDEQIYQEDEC
# ETV1, sequence (P50549 whole entry): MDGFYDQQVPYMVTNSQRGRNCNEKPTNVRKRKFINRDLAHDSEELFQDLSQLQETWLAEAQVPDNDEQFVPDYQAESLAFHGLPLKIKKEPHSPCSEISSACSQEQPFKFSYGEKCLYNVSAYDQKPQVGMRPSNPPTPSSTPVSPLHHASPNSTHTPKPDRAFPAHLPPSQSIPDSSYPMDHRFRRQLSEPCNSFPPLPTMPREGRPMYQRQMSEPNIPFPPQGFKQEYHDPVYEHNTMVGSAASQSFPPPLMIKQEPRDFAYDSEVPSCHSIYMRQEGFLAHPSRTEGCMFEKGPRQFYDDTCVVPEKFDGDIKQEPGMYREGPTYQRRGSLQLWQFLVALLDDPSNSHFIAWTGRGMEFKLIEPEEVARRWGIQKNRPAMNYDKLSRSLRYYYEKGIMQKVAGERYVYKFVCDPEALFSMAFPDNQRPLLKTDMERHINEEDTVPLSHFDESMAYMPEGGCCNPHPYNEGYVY
# HSF1, sequence (Q00613 whole entry): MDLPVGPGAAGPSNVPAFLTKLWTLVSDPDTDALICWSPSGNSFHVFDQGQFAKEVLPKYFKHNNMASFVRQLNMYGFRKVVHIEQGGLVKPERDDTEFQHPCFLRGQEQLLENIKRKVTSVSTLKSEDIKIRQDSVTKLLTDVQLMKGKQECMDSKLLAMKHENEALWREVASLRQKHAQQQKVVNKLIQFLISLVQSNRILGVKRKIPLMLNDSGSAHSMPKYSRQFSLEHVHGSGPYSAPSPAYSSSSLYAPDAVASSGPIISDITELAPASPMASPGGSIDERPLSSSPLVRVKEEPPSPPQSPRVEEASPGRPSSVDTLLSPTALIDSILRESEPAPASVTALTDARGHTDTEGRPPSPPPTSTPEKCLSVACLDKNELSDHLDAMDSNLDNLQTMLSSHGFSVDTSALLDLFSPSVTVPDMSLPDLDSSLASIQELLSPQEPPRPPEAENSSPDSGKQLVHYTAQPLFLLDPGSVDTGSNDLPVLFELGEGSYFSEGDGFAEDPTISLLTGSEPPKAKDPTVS
# CRX, sequence (O43186 whole entry): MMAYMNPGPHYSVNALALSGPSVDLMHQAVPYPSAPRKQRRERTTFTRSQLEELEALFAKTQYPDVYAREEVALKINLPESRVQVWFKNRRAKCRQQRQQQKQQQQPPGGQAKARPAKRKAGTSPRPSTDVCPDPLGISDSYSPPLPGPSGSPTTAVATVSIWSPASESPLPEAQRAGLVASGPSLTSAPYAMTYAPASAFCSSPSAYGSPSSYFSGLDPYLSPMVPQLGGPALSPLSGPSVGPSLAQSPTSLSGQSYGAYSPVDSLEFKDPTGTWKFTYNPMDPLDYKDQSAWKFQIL
# ETV5, sequence (P41161 whole entry): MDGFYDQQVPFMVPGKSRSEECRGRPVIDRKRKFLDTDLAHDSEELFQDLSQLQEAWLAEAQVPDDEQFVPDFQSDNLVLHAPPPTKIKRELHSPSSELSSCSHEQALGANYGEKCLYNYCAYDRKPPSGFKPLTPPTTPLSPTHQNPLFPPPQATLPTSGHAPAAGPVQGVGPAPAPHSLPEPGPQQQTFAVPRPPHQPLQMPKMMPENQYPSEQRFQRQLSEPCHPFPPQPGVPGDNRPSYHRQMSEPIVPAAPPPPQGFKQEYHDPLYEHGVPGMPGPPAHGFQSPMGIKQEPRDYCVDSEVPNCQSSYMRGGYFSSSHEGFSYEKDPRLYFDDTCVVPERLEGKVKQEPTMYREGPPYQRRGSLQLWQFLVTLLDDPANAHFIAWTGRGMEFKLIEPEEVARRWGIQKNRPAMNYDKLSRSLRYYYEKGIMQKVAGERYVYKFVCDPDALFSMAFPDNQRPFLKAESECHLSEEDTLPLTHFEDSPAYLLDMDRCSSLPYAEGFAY
sequence,measurement,setting,value
ATTGAC,binding signal,[1],"1.18 fold enrichment (6-mer frequency, TF over GST control)"
same,binding signal,[2],"1.17 fold enrichment (6-mer frequency, TF over GST control)"
same,binding signal,[3],"1.01 fold enrichment (6-mer frequency, TF over GST control)"
same,binding signal,[4],"1.11 fold enrichment (6-mer frequency, TF over GST control)"
same,binding signal,[5],"1.15 fold enrichment (6-mer frequency, TF over GST control)"
same,binding signal,[6],"1.34 fold enrichment (6-mer frequency, TF over GST control)"
same,binding signal,[7],"1.38 fold enrichment (6-mer frequency, TF over GST control)"
same,binding signal,[8],"1.19 fold enrichment (6-mer frequency, TF over GST control)"
same,binding signal,[9],"1.11 fold enrichment (6-mer frequency, TF over GST control)"
same,binding signal,[10],"1.1 fold enrichment (6-mer frequency, TF over GST control)"
same,binding signal,[11],"1.24 fold enrichment (6-mer frequency, TF over GST control)"
same,binding signal,[12],"1.26 fold enrichment (6-mer frequency, TF over GST control)"
same,binding signal,[13],"1.36 fold enrichment (6-mer frequency, TF over GST control)"
same,binding signal,[14],"1.12 fold enrichment (6-mer frequency, TF over GST control)"
same,binding signal,[15],"1.25 fold enrichment (6-mer frequency, TF over GST control)"
same,binding signal,[16],"1.19 fold enrichment (6-mer frequency, TF over GST control)"
same,binding signal,[17],"1.21 fold enrichment (6-mer frequency, TF over GST control)"
same,binding signal,[18],"1.23 fold enrichment (6-mer frequency, TF over GST control)"
